Test results as given in PubChem BioAssay (NCI).
The panel holds about 79,000 compounds, 15% with a hit somewhere; the sample as a whole holds those more often. Activity calls are given as the source filed them. No stated cut-off is given here; in the data, active means growth inhibition above about 70%; inactive means the rest.

Columns and labels:
[1] = NCI Yeast Anticancer Drug Screen. Data for the mlh1 strain (AID 171);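 further: 0% = growth of vehicle-treated control cultures of the same strain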; settings: S. cerevisiae mlh1 strain growth inhibition, stronger effect = higher value
Method in brief: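 Test agents were incubated with yeast bearing a defined DNA damage repair or cell cycle control alteration; values are growth inhibition normalised to vehicle-treated cultures.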

[2] = NCI Yeast Anticancer Drug Screen. Data for the sgs1 strain (AID 173);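 further: 0% = growth of vehicle-only control cultures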; settings: S. cerevisiae sgs1 mutant, stronger effect = higher value
Method in brief: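 Strain with an altered DNA repair or cell cycle pathway exposed to compound. Growth then measured. Value = inhibition versus vehicle control.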

[3] = NCI Yeast Anticancer Drug Screen. Data for the mlh1 rad18 strain (AID 175); settings: S. cerevisiae mlh1 rad18 strain growth inhibition, stronger effect = higher value
Method in brief: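 A repair-deficient yeast strain is exposed to test compound, and growth is scored relative to vehicle-treated controls.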

[4] = NCI Yeast Anticancer Drug Screen. Data for the rad18 strain (AID 177); settings: S. cerevisiae rad18 mutant growth inhibition, stronger effect = higher value
Method in brief: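 DNA-repair-defective yeast; compound treatment; growth inhibition scored against vehicle.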

[5] = NCI Yeast Anticancer Drug Screen. Data for the rad52 strain (AID 147);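 further: 0% = growth of vehicle-treated control cultures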; settings: S. cerevisiae rad52 mutant growth inhibition, stronger effect = higher value
Method in brief: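 Growth of repair-deficient yeast cells was compared between compound-treated and vehicle-treated cultures to give percent inhibition.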

[6] = NCI Yeast Anticancer Drug Screen. Data for the wt1 strain (AID 149);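 further: 0% = growth of vehicle-treated wt1 cultures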; settings: S. cerevisiae wt1 strain (SPY 50644) growth inhibition, stronger effect = higher value
Method in brief: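 Using yeast strain wt1, compound-induced growth inhibition was determined against vehicle-treated cultures.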

[7] = NCI Yeast Anticancer Drug Screen. Data for the rad50EPP+ strain (AID 151);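 further: 0% = growth of vehicle-treated control cultures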; settings: S. cerevisiae rad50 mutant strain, stronger effect = higher value
Method in brief: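 Measured: growth inhibition of rad50EPP+ yeast. Reference: vehicle-treated controls. Screen uses strains with defined genetic alterations in DNA damage repair or cell cycle control.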

[8] = NCI Yeast Anticancer Drug Screen. Data for the mgt1 strain (AID 153); settings: S. cerevisiae mgt1 mutant growth inhibition, stronger effect = higher value
Method in brief: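 Compounds were applied to mgt1 mutant yeast, and growth was then compared against vehicle-treated control cultures to give percent inhibition.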

[9] = NCI Yeast Anticancer Drug Screen. Data for the rad50 strain (AID 155);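 further: 0% = growth of vehicle-only cultures of the same strain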; settings: S. cerevisiae rad50 strain growth inhibition, stronger effect = higher value
Method in brief: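 Relative growth inhibition (compound vs vehicle) was measured in yeast with a defined repair-gene alteration.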

[10] = NCI Yeast Anticancer Drug Screen. Data for the mec2-1 strain (AID 157); settings: S. cerevisiae mec2-1 strain, stronger effect = higher value
Method in brief: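 Compounds were applied to mec2-1 yeast cells. Their growth was then compared with that of vehicle-treated cultures to give growth inhibition.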

[11] = NCI Yeast Anticancer Drug Screen. Data for the rad14 strain (AID 159);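 further: 0% = growth of vehicle-treated control cultures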; settings: S. cerevisiae rad14 strain growth inhibition, stronger effect = higher value
Method in brief: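 Screen for anticancer potential: a yeast strain altered in DNA damage repair is grown with compound, and reduced growth is quantified against vehicle controls.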

[12] = NCI Yeast Anticancer Drug Screen. Data for the sgs1 mgt1 strain (AID 161);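 further: 0% = growth of cultures given vehicle only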; settings: S. cerevisiae sgs1 mgt1 strain, stronger effect = higher value
Method in brief: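 This yeast growth screen uses a strain with defined DNA-repair lesions; compound-treated growth is compared with vehicle-treated growth.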

[13] = NCI Yeast Anticancer Drug Screen. Data for the CLN2oe strain (AID 163);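 further: 0% = growth of vehicle-only control cultures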; settings: S. cerevisiae CLN2oe strain, stronger effect = higher value
Method in brief: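 Cells of an engineered yeast line with disturbed cell-cycle regulation are treated with compound. Inhibition of growth is then calculated relative to the vehicle-treated reference.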

[14] = NCI Yeast Anticancer Drug Screen. Data for the cln2 rad14 strain (AID 165);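 further: 0% = growth equal to vehicle treated cultures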; settings: S. cerevisiae cln2 rad14 strain, stronger effect = higher value
Method in brief: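 Strain: cln2 rad14 yeast, altered in cell cycle control and DNA damage repair. Read-out: growth inhibition vs vehicle.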

[15] = NCI Yeast Anticancer Drug Screen. Data for the bub3 strain (AID 167); settings: S. cerevisiae bub3 mutant strain, stronger effect = higher value
Method in brief: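 Screening used yeast with an engineered genetic alteration affecting cell cycle control. Compound-exposed cultures were compared with vehicle cultures, and reduced growth was taken as inhibition.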

[16] = NCI Yeast Anticancer Drug Screen. Data for the wt2 strain (AID 169);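 further: 0% = growth of vehicle-treated yeast cultures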; settings: S. cerevisiae wt2 strain growth inhibition, stronger effect = higher value
Method in brief: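 Growth of compound-treated yeast is measured and expressed as inhibition relative to vehicle-only controls.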

[17] = at 5.0 µM (retest, dose inferred, filed as 0.5)
[18] = at 50.0 µM (retest, dose inferred, filed as 5.0)

Measured: growth inhibition

N#CCC(=O)N/N=C(\c1ccccc1)C(c1ccccc1)C1(O)C(=O)Nc2c(Cl)ccc(Cl)c21 (centres undefined)
inactive: [1]; at 1.2 µM 0% | [1]; at 3.7 µM -1% | [1]; at 11.0 µM -1% | [1]; at 33.0 µM 0% | [1]; at 100.0 µM 18% | [2]; at 1.2 µM -1% | [2]; at 3.7 µM 0% | [2]; at 11.0 µM 1% | [2]; at 33.0 µM 11% | [2]; at 100.0 µM 37% | [3]; [17] 6% | [3]; [18] -6% | [3]; at 50.0 µM 69.2% | [4]; at 1.2 µM 3% | [4]; at 3.7 µM 8% | [4]; at 11.0 µM 15% | [4]; at 33.0 µM 24% | [4]; at 100.0 µM 39%

O=C(O)c1c2ccc(Cl)cc2nc2[nH]c(=O)[nH]c(=O)c12
inactive: [5]; at 1.2 µM -38% | [5]; at 3.7 µM -34% | [5]; at 11.0 µM -25% | [5]; at 33.0 µM -30% | [5]; at 100.0 µM -13% | [6]; at 1.2 µM -37% | [6]; at 3.7 µM -35% | [6]; at 11.0 µM -44% | [6]; at 33.0 µM -38% | [6]; at 100.0 µM -18% | [7]; at 1.2 µM -13% | [7]; at 3.7 µM -46% | [7]; at 11.0 µM -10% | [7]; at 33.0 µM 28% | [7]; at 100.0 µM 50% | [8]; at 1.2 µM -37% | [8]; at 3.7 µM -31% | [8]; at 11.0 µM -35% | [8]; at 33.0 µM -5% | [8]; at 100.0 µM 17% | [9]; at 1.2 µM -56% | [9]; at 3.7 µM -28% | [9]; [17] 47% | [9]; at 11.0 µM -32% | [9]; at 33.0 µM -23% | [9]; [18] 45% | [9]; at 50.0 µM 29.4% | [9]; at 100.0 µM 36% | [10]; at 1.2 µM -63% | [10]; at 3.7 µM -50% | [10]; [17] 47% | [10]; at 11.0 µM -37% | [10]; at 33.0 µM -43% | [10]; [18] 52% | [10]; at 50.0 µM 36.9% | [10]; at 100.0 µM -30% | [11]; at 1.2 µM -14% | [11]; at 3.7 µM -16% | [11]; at 11.0 µM -21% | [11]; at 33.0 µM -22% | [11]; at 100.0 µM 3% | [12]; [17] 13% | [12]; [18] 26% | [12]; at 50.0 µM 27.6% | [13]; at 1.2 µM -45% | [13]; at 3.7 µM -33% | [13]; at 11.0 µM -24% | [13]; at 33.0 µM -13% | [13]; at 100.0 µM -1% | [14]; [17] 64% | [14]; [18] 12% | [14]; at 50.0 µM 9.2% | [15]; at 1.2 µM -57% | [15]; at 3.7 µM -40% | [15]; [17] 36% | [15]; at 11.0 µM -29% | [15]; at 33.0 µM -5% | [15]; at 100.0 µM 50% | [1]; at 1.2 µM -29% | [1]; at 3.7 µM -24% | [1]; at 11.0 µM -29% | [1]; at 33.0 µM -11% | [1]; at 100.0 µM 30% | [2]; at 1.2 µM -39% | [2]; at 3.7 µM -31% | [2]; at 11.0 µM -26% | [2]; at 33.0 µM -10% | [2]; at 100.0 µM 1% | [3]; [17] 45% | [3]; [18] 54% | [3]; at 50.0 µM 31.7% | [4]; at 1.2 µM -21% | [4]; at 3.7 µM -17% | [4]; at 11.0 µM -9% | [4]; at 33.0 µM -1% | [4]; at 100.0 µM 7%
active: [15]; [18] 82% | [15]; at 50.0 µM 79.5%

CCCCS(=O)(=O)Nc1ccc(Nc2c3ccccc3nc3ccccc23)c(OC)c1
active: [5]; at 3.7 µM 80% | [5]; at 11.0 µM 90% | [5]; at 33.0 µM 93% | [5]; at 100.0 µM 96% | [6]; at 100.0 µM 96% | [7]; at 100.0 µM 81% | [8]; at 100.0 µM 96% | [9]; at 3.7 µM 78% | [9]; [17] 86% | [9]; at 11.0 µM 89% | [9]; at 33.0 µM 94% | [9]; [18] 98% | [9]; at 100.0 µM 96% | [10]; at 33.0 µM 91% | [10]; [18] 98% | [10]; at 100.0 µM 98% | [11]; at 33.0 µM 79% | [11]; at 100.0 µM 96% | [12]; [18] 99% | [12]; at 50.0 µM 84% | [13]; at 33.0 µM 72% | [13]; at 100.0 µM 91% | [14]; [18] 95% | [14]; at 50.0 µM 77% | [15]; [18] 96% | [15]; at 50.0 µM 76.9% | [15]; at 100.0 µM 96% | [16]; at 100.0 µM 93% | [2]; at 33.0 µM 79% | [2]; at 100.0 µM 97% | [3]; [17] 78% | [3]; [18] 97% | [3]; at 50.0 µM 84% | [4]; at 33.0 µM 78% | [4]; at 100.0 µM 96%
inactive: [5]; at 1.2 µM 54% | [6]; at 1.2 µM -38% | [6]; at 3.7 µM -34% | [6]; at 11.0 µM -36% | [6]; at 33.0 µM 44% | [7]; at 1.2 µM -20% | [7]; at 3.7 µM -11% | [7]; at 11.0 µM 10% | [7]; at 33.0 µM 53% | [8]; at 1.2 µM -49% | [8]; at 3.7 µM -46% | [8]; at 11.0 µM -33% | [8]; at 33.0 µM 64% | [9]; at 1.2 µM 39% | [9]; at 50.0 µM 45% | [10]; at 1.2 µM -29% | [10]; at 3.7 µM -9% | [10]; [17] 15% | [10]; at 11.0 µM 37% | [10]; at 50.0 µM 47.5% | [11]; at 1.2 µM -31% | [11]; at 3.7 µM -25% | [11]; at 11.0 µM -9% | [12]; [17] 44% | [13]; at 1.2 µM 10% | [13]; at 3.7 µM 3% | [13]; at 11.0 µM 6% | [14]; [17] 25% | [15]; at 1.2 µM -53% | [15]; at 3.7 µM -63% | [15]; [17] 43% | [15]; at 11.0 µM -35% | [15]; at 33.0 µM 60% | [16]; at 1.2 µM -13% | [16]; at 3.7 µM -22% | [16]; at 11.0 µM -13% | [16]; at 33.0 µM 41% | [2]; at 1.2 µM 1% | [2]; at 3.7 µM 3% | [2]; at 11.0 µM 20% | [4]; at 1.2 µM -14% | [4]; at 3.7 µM -15% | [4]; at 11.0 µM 0%
